# According to the antibiotic and cytotoxicity screens of Wong et al. (2023):
# In all, about 39,000 compounds went through this assay and about 500 (1.3%) were called active. For the sample, actives were picked, then their nearest neighbours and some compounds at random.
# System: S. aureus RN4220
# Test: growth inhibition call (relative growth <= 0.2)
# Conditions: 50 µM
row,Structure (SMILES),growth inhibition call
1,COc1ccc(CC(N)C(=O)NC2C(CO)OC(n3cnc4c(N(C)C)ncnc43)C2O)cc1.Cl.Cl (stereo unspecified),inactive
2,C[C@H]1CN([C@@H](C)CO)C(=O)c2cc(NC(=O)Cc3ccccc3)ccc2O[C@H]1CN(C)C(=O)Nc1cccc2ccccc12,inactive
3,C[C@@H]1CN([C@H](C)CO)C(=O)CCCn2cc(nn2)CO[C@H]1CN(C)C(=O)c1ccc(N2CCN(C)CC2)cc1,inactive
4,CC(C)NC(=O)[C@@H](C)n1ncn2cccc2c1=O,inactive
5,C[C@@H]1CCCCO[C@@H](CN(C)C(=O)C2CCCCC2)[C@H](C)CN([C@@H](C)CO)C(=O)c2cc(NC(=O)Nc3ccc(C(F)(F)F)cc3)ccc2O1,inactive
6,Cc1coc2c1C(=O)C(=O)c1c-2ccc2c1CCCC2(C)C,inactive
7,CC(C)c1onc(-c2c(Cl)cccc2Cl)c1COc1ccc(C=Cc2cccc(C(=O)O)c2)c(Cl)c1,inactive
8,CC(C)=CCC[C@]1(C)[C@@H](CC=C(C)C)C[C@]2(CC=C(C)C)C(=O)C(CC=C(C)C)=C(O)[C@@]1(C(=O)C(C)C)C2=O,active
9,CC(C)N1C[C@H](C)[C@@H](CN(C)Cc2ccc(Oc3ccccc3)cc2)Oc2c(NC(=O)C3CCNCC3)cccc2C1=O,active
10,COc1ccccc1CNC(=O)C[C@@H]1CC[C@H]2[C@@H](COC[C@@H](O)CN2C(=O)Nc2ccc(Cl)cc2)O1,inactive
11,C[C@H]1CN([C@@H](C)CO)C(=O)c2cc(C#Cc3ccccc3F)cnc2O[C@@H]1CN(C)C(=O)C1CCOCC1,inactive
12,CN(C)[C@@H]1C(=O)C(C(=O)NCN2CCCC2)=C(O)[C@@]2(O)C(O)=C3C(=O)c4c(O)cccc4[C@@](C)(O)[C@H]3C[C@@H]12,active
13,C[C@H](CO)N1C[C@H](C)[C@H](CN(C)S(=O)(=O)c2ccc(F)cc2)Oc2ncc(-c3ccncc3)cc2C1=O,inactive
14,C[C@@H]1CN([C@H](C)CO)C(=O)c2cccc(NC(=O)Nc3ccc(F)cc3)c2O[C@H]1CN(C)C(=O)Nc1ccc(C(F)(F)F)cc1,inactive
15,Cn1cnc(S(=O)(=O)N2CC[C@H]3NC(=O)C[C@H]32)c1,inactive
16,O=C(C[C@@H]1C=C[C@@H](NS(=O)(=O)c2ccc(F)cc2)[C@H](CO)O1)N1CCC(Cc2ccccc2)CC1,inactive
17,O=C(NC1CC1)[C@@H]1c2ccccc2C(=O)N(Cc2cc(F)cc(C(F)(F)F)c2)[C@H]1c1ccc(CO)cc1,inactive
18,C[C@@H]1CN([C@H](C)CO)C(=O)c2cc(NC(=O)CCN3CCOCC3)ccc2O[C@H]1CN(C)C(=O)Nc1ccc2c(c1)OCO2,inactive
19,Cc1nnc(SCC2=C(C(=O)O)N3C(=O)[C@@H](NC(=O)Cn4cnnn4)[C@H]3SC2)s1,active
20,COC(=O)c1cn(CCNC(=O)[C@@H](NS(=O)(=O)c2ccc(C)cc2)C(C)C)nn1,inactive
21,C[C@]1(C(=O)NCC(F)(F)F)c2ccccc2C(=O)N(Cc2cc(C(F)(F)F)cc(C(F)(F)F)c2)[C@H]1c1ccc(CO)cc1,inactive
22,O=C(O)c1ccc2cc(-c3ccc(O)c(C45CC6CC(CC(C6)C4)C5)c3)ccc2c1,active
23,Cc1ccc(S(=O)(=O)Nc2cccc3c2O[C@H](CN(C)C(=O)Nc2cccc4ccccc24)[C@@H](C)CN([C@@H](C)CO)C3=O)cc1,inactive
24,C[C@H](CO)N1C[C@H](C)[C@H](CN(C)C(=O)Nc2ccc(C(F)(F)F)cc2)Oc2c(NC(=O)Nc3ccc4c(c3)OCO4)cccc2C1=O,inactive

row,Structure (SMILES),growth inhibition call
1,Cl.Cl.N=C(NCCCCCCNC(=N)NC(=N)Nc1ccc(Cl)cc1)NC(=N)Nc1ccc(Cl)cc1,active
2,C[C@@H]1CN([C@H](C)CO)C(=O)c2cccc(NC(=O)Nc3ccc(C(F)(F)F)cc3)c2O[C@@H]1CN(C)C(=O)NC1CCCCC1,inactive
3,C[C@@H](O)c1cccc(C(F)(F)F)c1,inactive
4,CC(C)NC(=O)N(C)C[C@H]1Oc2ccc(NS(=O)(=O)c3cn(C)cn3)cc2C(=O)N([C@@H](C)CO)C[C@H]1C,inactive
5,O=C1CCCNc2ccc(Cl)cc21,inactive
6,CC(C)NC(=O)N(C)C[C@H]1Oc2ccc(NC(=O)CCC(F)(F)F)cc2C(=O)N([C@H](C)CO)C[C@@H]1C,inactive
7,Nc1ncn(C[C@@H](O)CO)c2nc(Br)nc1-2,inactive
8,COC(=O)c1c(C)cc(OC(=O)c2c(C)cc(O)c(C=O)c2O)c(C)c1O,inactive
9,C=C(NC(=O)C(=C)NC(=O)c1csc(C2=N[C@@H]3c4csc(n4)[C@@H]4NC(=O)c5csc(n5)[C@H](C(C)(O)[C@@H](C)O)NC(=O)[C@H]5CSC(=N5)/C(=C/C)NC(=O)[C@H]([C@@H](C)O)NC(=O)c5csc(n5)[C@]3(CC2)NC(=O)[C@@H](C)NC(=O)C(=C)NC(=O)[C@@H](C)NC(=O)[C@@H]([C@H](C)CC)N[C@H]2C=Cc3c([C@@H](C)O)cc(nc3[C@@H]2O)C(=O)O[C@H]4C)n1)C(N)=O (stereo partly specified),inactive
10,C[C@H]1CN([C@@H](C)CO)S(=O)(=O)c2ccc(C#Cc3ccccc3)cc2O[C@H]1CN(C)C(=O)c1ccccn1,inactive
11,O=C(Nc1ccc(Cl)cc1C(=O)c1ccc(Cl)cc1)c1cc(Br)ccc1NS(=O)(=O)c1ccc(Cl)cc1,inactive
12,C=c1ccc(S(=O)(=O)NC[C@@H](C)O)cc1=C1NN=C2c3ccccc3C(C)=NN21,inactive
13,CC1CCc2cc(F)cc3c(=O)c(C(=O)O)cn1c23 (stereo unspecified),active
14,CC(C)(Sc1ccc(CCN(CCCCC2CCCCC2)C(=O)NC2CCCCC2)cc1)C(=O)O,active
15,OC[C@@H]1CCCCN1,inactive
16,COc1ccc(NC(=O)N(C)C[C@@H]2OCCCC[C@@H](C)Oc3ccc(NS(=O)(=O)c4ccccc4)cc3C(=O)N([C@@H](C)CO)C[C@@H]2C)cc1,inactive
17,CC1C(NC(=O)C(=NOC(C)(C)C(=O)O)c2csc(N)n2)C(=O)N1S(=O)(=O)O (stereo unspecified),inactive
18,COc1ccccc1NC(=O)Nc1ccc2c(c1)OC[C@@H](C)N(Cc1ccccc1Cl)C[C@@H](C)[C@H](OC)CN(C)C2=O,inactive
19,CCC(=O)Nc1ccc2ccccc2c1,inactive
20,Cc1ccc(S(=O)(=O)N(C)C[C@H]2Oc3ccc(NC(=O)NC(C)C)cc3CC(=O)N([C@H](C)CO)C[C@H]2C)cc1,inactive
21,CCCN(C)C[C@@H]1OCCCC[C@@H](C)Oc2ccc(NC(=O)Nc3ccc(F)cc3)cc2C(=O)N([C@H](C)CO)C[C@H]1C,inactive
22,O=C(C[C@@H]1CC[C@@H]2[C@H](COC[C@H](O)CN2C(=O)Nc2ccc(C(F)(F)F)cc2)O1)NCCc1ccncc1,inactive
23,C[C@@H](O)COC[C@H]1O[C@@H]2O[C@H]3[C@H](O)[C@@H](O)[C@@H](O[C@H]4[C@H](O)[C@@H](O)[C@@H](O[C@H]5[C@H](O)[C@@H](O)[C@@H](O[C@H]6[C@H](O)[C@@H](O)[C@@H](O[C@H]7[C@H](O)[C@@H](O)[C@@H](O[C@H]8[C@H](O)[C@@H](O)[C@@H](O[C@H]1[C@H](O)[C@H]2O)O[C@@H]8COC[C@@H](C)O)O[C@@H]7COC[C@@H](C)O)O[C@@H]6COC[C@@H](C)O)O[C@@H]5COC[C@@H](C)O)O[C@@H]4COC[C@@H](C)O)O[C@@H]3COC[C@@H](C)O,inactive
24,C[C@@H]1CN([C@H](C)CO)C(=O)c2cc(NC(=O)Nc3cccc4ccccc34)ccc2O[C@H]1CN(C)S(=O)(=O)c1cccs1,inactive

row,Structure (SMILES),growth inhibition call
1,COc1cccc(NC(=O)C[C@H]2CC[C@@H]3[C@@H](COc4ccc(NC(=O)C5CCOCC5)cc4C(=O)N3C)O2)c1,inactive
2,Cc1cc(C(=O)Nc2cccc3c2O[C@@H](CN(C)Cc2ccncc2)[C@@H](C)CN([C@@H](C)CO)C3=O)n(C)n1,inactive
3,CCCN(C)C[C@@H]1OCCCC[C@H](C)Oc2ccc(NC(=O)Nc3ccc(C(F)(F)F)cc3)cc2C(=O)N([C@H](C)CO)C[C@@H]1C,inactive
4,C[C@@H]1CCCCO[C@@H](CN(C)S(=O)(=O)c2ccc(Cl)cc2)[C@@H](C)CN([C@H](C)CO)C(=O)c2cc(NC(=O)Nc3ccc(C(F)(F)F)cc3)ccc2O1,inactive
5,COc1ncc(-c2ccc3c(Nc4cc(Oc5cc(F)cc(F)c5)cc(C(=O)O)c4)c(S(=O)(=O)NC4CC4)cnc3c2)c(OC)n1,active
6,COC(=O)[C@@H](N)Cc1ccc(-n2cc(CCC(=O)NO)nn2)cc1,active
7,C[C@H]1CN([C@@H](C)CO)C(=O)c2cc(NC(=O)CCN3CCOCC3)ccc2O[C@@H]1CN(C)Cc1ccc2c(c1)OCO2,inactive
8,C[C@@H]1CN([C@H](C)CO)C(=O)c2cc(NS(=O)(=O)c3ccccc3)ccc2O[C@H]1CN(C)S(=O)(=O)c1ccc(F)cc1,inactive
9,C[C@@H]1CCCCO[C@@H](CN(C)C(=O)c2ccccc2)[C@H](C)CN([C@@H](C)CO)C(=O)c2cc(NC(=O)Nc3cccc4ccccc34)ccc2O1,inactive
10,C[C@@H]1CN([C@@H](C)CO)C(=O)c2cc(NS(=O)(=O)c3ccccc3)ccc2O[C@@H](C)CCCCO[C@@H]1CN(C)Cc1ccc2c(c1)OCO2,inactive
11,C[C@@H]1CCCCO[C@@H](CN(C)C(=O)Nc2ccc3c(c2)OCO3)[C@H](C)CN([C@@H](C)CO)C(=O)c2cc(NC(=O)Nc3ccccc3)ccc2O1,inactive
12,O=c1[nH]c(=O)c2ccccc2[nH]1,inactive
13,O=C(C[C@H]1CC[C@@H]2[C@H](COC[C@H](O)CN2C(=O)Nc2cccc(Cl)c2)O1)NCc1ccccc1F,inactive
14,C[C@H](CO)N1C[C@H](C)[C@@H](CN(C)S(=O)(=O)c2ccc(F)cc2)Oc2c(NC(=O)c3ccncc3)cccc2C1=O,inactive
15,O=C(Nc1ccc(Cl)cc1)Nc1ccc(Cl)c(Cl)c1,active
16,C[C@H](CO)N1C[C@H](C)[C@H](CN(C)CC2CCCCC2)Oc2ccc(NC(=O)Nc3ccc(C(F)(F)F)cc3)cc2C1=O,active
17,CN(C)CCC=C1c2ccccc2COc2ccccc21.Cl,inactive
18,N[C@H]1CCN(c2nc3c(cc2F)c(=O)c(C(=O)O)cn3-c2ccc(F)cc2F)C1,active
19,C[C@H]1CN([C@@H](C)CO)C(=O)c2cccc(NC(=O)Nc3ccccc3)c2O[C@@H]1CN(C)C(=O)Nc1ccc(C(F)(F)F)cc1,inactive
20,CCOc1nc2cccc(C(=O)O)c2n1Cc1ccc(-c2ccccc2-c2nnn[nH]2)cc1,inactive
21,C[C@@H]1CCCCO[C@H](CN(C)C(=O)NC2CCCCC2)[C@@H](C)CN([C@@H](C)CO)C(=O)c2cc(NC(=O)CCC(F)(F)F)ccc2O1,inactive
22,COCCCOc1cc(C[C@@H](C[C@H](N)[C@@H](O)C[C@H](C(=O)NCC(C)(C)C(N)=O)C(C)C)C(C)C)ccc1OC,inactive
23,Cc1noc(C)c1NC(=O)Nc1cccc2c1O[C@@H](CN(C)C(=O)Nc1ccc(C(F)(F)F)cc1)[C@H](C)CN([C@@H](C)CO)C2=O,active
